Assay outcomes (PubChem)
MITF inh = human MITF inhibition, primary screen; inhibition, % at 2.6 µM; AlphaScreen MITF homodimerization, bead proximity signal; O75030; 650,000 compounds, 0.91% hits; in the data active = inhibition above about 50%;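 also: 0% = vehicle wells with protein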
TEAD-YAP inh = TEAD-YAP interaction inhibition | HEK-TIYL cells, TEAD-Gal4/YAP UAS-luciferase luminescence | inhibition, % at 9.12 µM | 640,000 compounds, 1.4% hits | AID 1259422; in the data active = inhibition above about 32%;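 also: 0% = median of test compound wells and 100% = reference inhibitor wells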
GPR151 activ = human GPR151 activation; 650,000 compounds, 1% hits; activation, % at 11.2 µM; AID 1508602; PathHunter beta-arrestin GPR151 cells, luminescence; in the data active = activation above about 4.9%;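 also: 0% = median of compound wells and 100% = cells with positive control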
Target sequence (Q8TDV0 whole entry, looked up): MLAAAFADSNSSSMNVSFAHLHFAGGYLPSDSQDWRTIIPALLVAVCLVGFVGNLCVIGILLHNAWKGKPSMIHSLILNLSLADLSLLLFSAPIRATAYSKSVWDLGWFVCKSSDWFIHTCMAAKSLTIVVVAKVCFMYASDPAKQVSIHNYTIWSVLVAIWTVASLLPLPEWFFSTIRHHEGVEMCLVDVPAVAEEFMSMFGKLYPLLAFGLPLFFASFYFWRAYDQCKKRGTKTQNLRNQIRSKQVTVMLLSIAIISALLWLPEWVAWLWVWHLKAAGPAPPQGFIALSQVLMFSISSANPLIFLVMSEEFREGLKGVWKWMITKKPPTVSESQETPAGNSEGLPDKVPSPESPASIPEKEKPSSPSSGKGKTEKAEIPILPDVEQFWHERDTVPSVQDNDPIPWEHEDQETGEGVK
FBW7 activator = activators of human E3 ligase FBW7; Q969H0; AlphaScreen FBW7–phospho-cyclin E peptide binding, activator screen; normalized activity (activation), % at 26.1 µM; 650,000 compounds, 0.13% hits; in the data active = normalized activity above about 1.9%;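 also: purified mutant Fbw7 with reduced substrate affinity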
MITF confirm = confirmation of human MITF inhibitors; 4,700 compounds, 16% hits; inhibition, % at 2.6 µM; AlphaScreen MITF homodimerization, biotin/His-MITF beads; shares compounds with MITF inh;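 active = inhibition above a cutoff derived from the DMSO control wells, cut at about 28% in these data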;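 also: 0% = MITF dimer wells with DMSO only; inhibitors lower the bead chemiluminescence by keeping MITF from dimerizing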
AS interf ctr = optically interferes with AlphaScreen signal | inhibition, % at 2.6 µM | 4,700 compounds, 7.6% hits | AID 1259376 | shares compounds with MITF inh | LysRS AlphaScreen counterscreen, signal interference, triplicate;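 active = inhibition above a cutoff derived from the DMSO control wells, cut at about 30% in these data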
Active calls of the source: *; . = no result given. Compounds with a hit are over-represented: about 3.5% of the library has one in this group of screens.

SMILES	MITF inh	TEAD-YAP inh	GPR151 activ	FBW7 activator	MITF confirm	AS interf ctr
CCS(=O)(=O)N1CCN(Cc2ccc(OC)c(OC)c2OC)CC1	47	14	0	0	.	.
CCC(C)c1ccc(OCCN2CCN(CC)CC2)cc1 (stereo unspecified)	56*	3	1	0	8	11
CCCNC(=O)Nc1ccc(Cl)c(C(=O)O)c1	64*	2	0	0	-16	-8
CC1Cc2ccccc2N1S(=O)(=O)c1cccc(C(=O)OCC#N)c1 (stereo unspecified)	5	-1	0	0	.	.
CCOc1cc(C(=O)NC2CCCCC2)cc(OCC)c1OCC	6	-3	0	0	.	.
N[C@H](Cc1cccc(F)c1)c1nc2ccc(-c3cn[nH]c3)cc2[nH]1	10	-6	0	-1	.	.
Cc1cccc(NC(=O)CSc2ncc(-c3ccccc3)[nH]2)c1	81*	-2	2	0	-7	-1
CCc1ccc(NC(=O)C(=O)NC(C)C)cc1	13	-56	0	0	.	.
O=C(NCc1ccccc1)C(=O)NCc1cccnc1	1	-7	2	0	.	.
CCOC(=O)c1[nH]c(C)c(C(=O)Nc2ccc(F)cc2)c1C	9	-3	0	0	.	.
CSc1cccc(NC(=O)C2CCC(CNc3c(N4CCCCC4)c(=O)c3=O)CC2)c1 (stereo unspecified)	5	0	0	0	.	.
O=C(NCc1cccc(Cl)c1)c1ccc2c(=O)n(Cc3ccccc3)c(=S)[nH]c2c1	12	-9	1	0	.	.
O=[N+]([O-])c1ccc(N2CCCc3ccccc32)cc1[N+](=O)[O-]	3	6	0	-1	.	.
CCN(CC)C(=O)c1ccc(Sc2ccc(Br)cc2)c([N+](=O)[O-])c1	3	5	1	0	.	.
CC1CCN(Cc2nnnn2CCCC(=O)NCCc2cccc(Cl)c2)CC1	65*	5	1	0	0	13
O=C(O)c1nsnc1C(O)C(O)C(=O)O (stereo unspecified)	68*	-1	-1	0	-7	1
CC(=O)c1ccc(NC(=O)CSc2nnc(-c3ccncc3)n2CCCN(C)C)cc1	71*	-13	0	0	7	10
COc1cccc(N(C(=O)c2csnn2)C(C(=O)NC(C)(C)C)c2ccc(C)cc2)c1 (stereo unspecified)	19	16	0	0	.	.
COc1ccccc1OCC#CCn1ccnc1	63*	1	-1	0	10	19
O=C(COC(=O)C1CCC(=O)N1)Nc1ccccc1Br (stereo unspecified)	53*	-1	1	0	-3	0
COC(=O)Cn1cc(S(=O)(=O)Nc2ccc(C)cc2)c2cc([N+](=O)[O-])ccc21	7	10	0	0	.	.
COc1ccc(CN2CCN(Cc3ccc(C(F)(F)F)cc3)CC2)c(OC)c1	68*	-1	0	0	10	13
CCN1CCN(CCCOc2cccc(C(F)(F)F)c2)CC1	56*	16	0	0	14	10
C=CCc1ccc(OCCN(C)C)c(OC)c1	82*	-1	1	-1	2	15
CC(=O)c1c(C)oc2ccc(OC(=O)Nc3ccccc3)cc12	-3	-7	0	0	.	.
SMILES	MITF inh	TEAD-YAP inh	GPR151 activ	FBW7 activator	MITF confirm	AS interf ctr
FC(F)(F)c1cccc(CNc2cc(-c3csc4ccccc34)ncn2)c1	62*	-3	3	0	-3	0
COc1ccccc1NC(=O)C(NS(=O)(=O)c1ccc2c(c1)oc(=O)n2C)C(C)C (stereo unspecified)	11	4	0	0	.	.
Cc1cc(C(C)(C)C)ccc1OCCOCCN1CCOCC1	73*	3	1	0	-12	11
Nc1n[nH]c(CC(=O)N(Cc2ccccc2)C2(C(=O)Nc3ccccc3)CCCCC2)n1	70*	-2	0	0	109*	101*
CC(=O)Nc1ccc(NC(=O)C(Sc2ccccc2)c2ccccc2)cc1 (stereo unspecified)	-18	-5	0	0	.	.
COc1ccc(C(=O)NCC(=O)OCC(=O)NC(N)=O)cc1	2	0	1	0	.	.
C=CCc1ccccc1OCCOCCN1CCOCC1	72*	-2	3	0	11	17
O=C(c1ccc([N+](=O)[O-])cc1)N1CCSC1c1ccc(Br)cc1 (stereo unspecified)	70*	0	-1	2	-13	-3
COCCNC(=O)c1cc2c(s1)CSC2	6	-5	0	0	.	.
CC(C)C[C@H]1NC(=O)[C@@H]2C[C@H](NC(=O)c3ccccc3)CN2C1=O	-4	-7	0	0	.	.
COc1cccc(-c2noc(C3CCCN(C(=O)Nc4ccc(C(F)(F)F)cc4)C3)n2)c1 (stereo unspecified)	4	-23	0	0	.	.
O=C(NCC(c1ccsc1)N1CCCCCC1)c1c(F)cccc1F (stereo unspecified)	84*	-2	1	0	-17	-4
O=C(CCC(=O)Nc1ccc2c(c1)OCCO2)Nc1ccc2c(c1)OCCO2	16	1	-2	0	.	.
c1cnc(Nc2nc(Nc3ccc4c(c3)OCO4)c3ncn(C4CCCCC4)c3n2)cn1	1	-23	0	0	.	.
CC(C)(C)n1ncc2c(=O)n(Cc3cccc(Cl)c3)cnc21	62*	-12	1	0	11	13
Cc1ccc(C(=O)O)cc1NC(=O)c1cccc(C(=O)Nc2cc(C(=O)O)ccc2C)c1	14	1	-1	1	.	.
COc1ccc(CN2CCC(C(=O)NCc3ccc(C)cc3)CC2)cc1	77*	-1	2	0	-7	-5
O=C(COc1ccccc1)Nc1ccc(NC(=O)c2cccs2)cc1	51*	-1	1	0	-16	1
CN(C)CCOc1cccc(C(F)(F)F)c1	88*	-1	2	-1	6	8
Cc1csc(-c2ccc(C(=O)NCc3nc(-c4ccncc4)n[nH]3)s2)n1	15	0	-2	1	.	.
CC1CCCCN1C(=O)c1cccc(I)c1 (stereo unspecified)	16	-4	-1	1	.	.
Cc1sc2nc(SCC(N)=O)[nH]c(=O)c2c1C	-2	-6	0	0	.	.
CSc1ccc(CN2CCC3(CC2)CC3C(=O)NCc2ccncc2)cc1 (stereo unspecified)	4	-5	1	0	.	.
Cc1cccc(C(=O)N[C@H]2C[C@H]3C(=O)N[C@@H](COCc4ccccc4)C(=O)N3C2)c1	-7	2	0	0	.	.
COc1cc(OC)cc(C(=O)N2CCN(C3CCN(Cc4ccccc4)CC3)CC2)c1	59*	0	-3	0	1	-3
Cc1ccc(CN2CCCC(C(=O)N3CCCCCC3)C2)cc1 (stereo unspecified)	64*	0	0	0	-6	-6
